{
  "source": "PubChem BioAssay",
  "data": [
    {"test_system": "not listed separately", "experiment": "small-molecule binders of probe aNOTCH2, primary screen, biochemical, small-molecule microarray, 635/667 nm fluorescence (AID 1121);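 further: score merges feature fluorescence read at 667 nm with its signal to noise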", "conditions": "higher = more signal", "values": [
      {"compound": "[N-]=[N+]=Nc1ccccc1C[C@]1(C(N)=O)N=C(c2ccc(OCCCO)cc2)O[C@H]1c1ccccc1N=[N+]=[N-]", "composite z-score": -0.0091},
      {"compound": "COc1cc(CO)cc(I)c1O[C@H]1C=C(C(=O)NCCO)C[C@@H](NCc2ccc(F)cc2)[C@@H]1O", "composite z-score": -0.148},
      {"compound": "CCCC[C@@H]1C[C@H]1[C@@H](NC(=O)c1cccs1)c1ccc(C(F)(F)F)cc1", "composite z-score": -0.0859},
      {"compound": "COCCOC(=O)N1C(=O)[C@@]2(c3cc(C#CC4=CCCCC4)ccc31)[C@H](C(N)=O)[C@H]1C(=O)O[C@H](c3ccccc3)[C@H](c3ccccc3)N1[C@@H]2c1ccccc1OCCO", "composite z-score": -0.114},
      {"compound": "O=C1OCCC=C[C@H]2OC34C=CCN(Cn5nnc6ccccc65)C(=O)[C@H]3N(CCCCCCO)C(=O)[C@@H]4C12", "note": "(stereo partly specified)", "composite z-score": -0.0532},
      {"compound": "Cc1ccc(S[C@]2(C(=O)O)CC(=O)N(Cc3cc(C(F)(F)F)cc(C(F)(F)F)c3)[C@@H]2c2ccc(CO)cc2)cc1", "composite z-score": -0.154}
    ]},
    {"biological_target": "Carbonic anhydrase 2 (Homo sapiens) (UniProt P00918)", "experiment": "CAII small-molecule binders, profiling panel, biochemical, small-molecule microarray, Alexa647-labelled CAII (AID 1122)", "conditions": "CAII-A647 binding fluorescence, higher = more signal", "values": [
      {"compound": "CCOC(=O)C[C@H]1[C@H](OC(=O)c2ccccc2-c2ccccc2)[C@@H](NC(=O)c2ccc(-c3ccccc3)cc2)c2cc(OCCCO)ccc2N1C(=O)c1ccc2ccccc2n1", "composite z-score": 0.131},
      {"compound": "C=CCC(OC(C)=O)[C@@H]1[C@@H](N(Cc2ccc(-c3ccccc3)cc2)C(=O)Cc2ccc(F)cc2)c2cc(OCCCO)ccc2N1C(=O)Cc1ccc(OC)cc1", "note": "(stereo partly specified)", "composite z-score": 0.207},
      {"compound": "O=C(NCC(F)(F)F)[C@@H]1c2ccccc2C(=O)N(Cc2ccc(OC(F)(F)F)cc2)[C@H]1c1ccc(CO)cc1", "composite z-score": 0.65},
      {"compound": "COC(=O)CCCCCCC(=O)Nc1ccc(NC(=O)CCCC[P+](c2ccccc2)(c2ccccc2)c2ccccc2)cc1", "composite z-score": -0.281},
      {"compound": "CCCCCCc1nc(C2CC2)cc2c1[Si](C(C)C)(C(C)C)OC2", "composite z-score": -0.513},
      {"compound": "O=C1O[C@H](c2ccccc2)[C@H](c2ccccc2)N2[C@H]1[C@@H](C(=O)Nc1nc3ccccc3s1)[C@]1(C(=O)Nc3ccccc31)[C@H]2c1ccc(OCCO)cc1", "composite z-score": 0.546},
      {"compound": "C=C(/C(=C/C[C@H](OC(=O)c1ccncc1)c1ccc(CO)o1)c1cc(C(=O)OC)ccc1OC)C(C)C", "composite z-score": 0.541},
      {"compound": "CN(C)C(=O)[C@@]1(CCS(=O)(=O)c2ccccc2)N=C(c2ccc(OCCCO)cc2)O[C@H]1c1ccccc1", "composite z-score": 0.646},
      {"compound": "O=C1OCCC/C=C\\[C@H]2OC34C=CCN(CCN5CCOCC5)C(=O)[C@H]3N(CCCCCCO)C(=O)[C@@H]4C12", "note": "(stereo partly specified)", "composite z-score": 0.867},
      {"compound": "O=C1C2C=CC(C(O)c3ccc(Br)cc3)N(Nc3ccccc3F)C2C(=O)N1c1ccccc1", "note": "(stereo unspecified)", "composite z-score": 0.762},
      {"compound": "CCCCC(=C=CC[C@@H](O)c1ccccc1OCCO)C[C@@H](O)COCc1ccccc1", "composite z-score": 0.47},
      {"compound": "O=C1O[C@@H](c2ccccc2)[C@@H](c2ccccc2)N2[C@@H](c3ccc(O)cc3)[C@]3(C(=O)Nc4ccc(C#CC5=CCCCC5)cc43)[C@@H](C(=O)NC[C@H](O)c3ccccc3)[C@H]12", "composite z-score": 0.401},
      {"compound": "NC(=O)NCC#Cc1ccc2c(c1)[C@]1(C(=O)N2)[C@H](C(=O)NC[C@H](O)c2ccccc2)[C@H]2C(=O)O[C@H](c3ccccc3)[C@H](c3ccccc3)N2[C@@H]1c1ccc(OCCO)cc1", "composite z-score": 0.377},
      {"compound": "CC(C)N1CC=CC23O[C@@H]4C=CCOC(=O)[C@@H]4[C@H]2C(=O)N(CCCO)[C@@H]3C1=O", "note": "(stereo partly specified)", "composite z-score": 0.863},
      {"compound": "N#Cc1ccc(C(O)C2C=CC3C(=O)N(c4ccccc4)C(=O)C3N2Nc2ccccc2)cc1", "note": "(stereo unspecified)", "composite z-score": 0.722},
      {"compound": "CCCCN1CC=CC23O[C@@H]4/C=C\\CCC(C)OC(=O)C4[C@H]2C(=O)N(C(CO)C(C)C)[C@@H]3C1=O", "note": "(stereo partly specified)", "composite z-score": 0.815},
      {"compound": "C=CCN1Cc2ccccc2[C@H]2OC(c3ccc(OCCCO)cc3)=N[C@@]2(CC=C)C1=O", "composite z-score": 0.418},
      {"compound": "CC(CO)N1C(=O)[C@@H]2[C@H]3C(=O)OCC=C[C@H]3OC23C=CCN(CCN2CCOCC2)C(=O)[C@@H]13", "note": "(stereo partly specified)", "composite z-score": 0.302},
      {"compound": "CCCCCCc1nc(-c2cc(C)c(OC)c(C)c2)c(C)c2c1[Si](C(C)C)(C(C)C)OC2", "composite z-score": -0.146},
      {"compound": "C=C(COC)/C(=C/C[C@H](OC(=O)c1ccncc1)c1ccccc1OCCO)c1cnc2ccccc2c1", "composite z-score": 0.881},
      {"compound": "CO[C@H]1O[C@H](CO)[C@@H](OC(=O)Nc2ccc3c(c2)OCO3)[C@H](OC(=O)c2cc3ccccc3[nH]2)[C@H]1OC(=O)c1cc2ccccc2[nH]1", "composite z-score": 0.402},
      {"compound": "O=C1N(Cc2ccccc2)c2ccccc2[C@@H]2OC(c3ccc(OCCCO)cc3)=N[C@]12Cc1ccccc1", "composite z-score": 0.607},
      {"compound": "CCOC(=O)c1ccc(NC(=O)O[C@H]2[C@H](OC(=O)Nc3ccc4c(c3)OCO4)[C@@H](OC(=O)Nc3ccc4c(c3)OCO4)[C@@H](OC)O[C@@H]2CO)cc1", "composite z-score": 0.516},
      {"compound": "C=CCC(OC(C)=O)[C@@H]1[C@@H](N(Cc2cccc3ccccc23)C(=O)Cc2ccc(OC)cc2)c2cc(OCCCO)ccc2N1C(=O)c1ccc2ccccc2n1", "note": "(stereo partly specified)", "composite z-score": 0.189},
      {"compound": "COCCCNC(=O)[C@@]1(Cc2ccccc2CN=[N+]=[N-])N=C(c2ccc(OCCCO)cc2)O[C@H]1c1ccccc1", "composite z-score": 0.254},
      {"compound": "COC(=O)[C@@]1(Cc2ccccc2)[C@H]2c3cc(C(=O)N(C)C)n(CCc4ccc(O)c(OC)c4)c3C[C@H]2CN1C(=O)c1ccccc1", "composite z-score": 0.126},
      {"compound": "CN1C(=O)C2C=CC(C(O)COCc3ccccc3)N(N(c3ccccc3)c3ccccc3)C2C1=O", "note": "(stereo unspecified)", "composite z-score": 0.412},
      {"compound": "CC(c1ccccc1)C(O)C1C=CC2C(=O)N(c3ccccc3)C(=O)C2N1Nc1ccc([N+](=O)[O-])cc1", "note": "(stereo unspecified)", "composite z-score": 0.526},
      {"compound": "[N-]=[N+]=NCc1ccccc1[C@H]1OC(c2ccc(OCCCO)cc2)=N[C@@]1(CCS(=O)(=O)c1ccccc1)C(=O)N1CCCCC1", "composite z-score": 0.753},
      {"compound": "[N-]=[N+]=Nc1ccccc1C[C@]1(C(N)=O)N=C(c2ccc(OCCCO)cc2)O[C@H]1c1ccccc1N=[N+]=[N-]", "composite z-score": 0.672},
      {"compound": "COc1cc(CO)cc(I)c1O[C@H]1C=C(C(=O)NCCO)C[C@@H](NCc2ccc(F)cc2)[C@@H]1O", "composite z-score": 0.223},
      {"compound": "CCCC[C@@H]1C[C@H]1[C@@H](NC(=O)c1cccs1)c1ccc(C(F)(F)F)cc1", "composite z-score": -0.195},
      {"compound": "COCCOC(=O)N1C(=O)[C@@]2(c3cc(C#CC4=CCCCC4)ccc31)[C@H](C(N)=O)[C@H]1C(=O)O[C@H](c3ccccc3)[C@H](c3ccccc3)N1[C@@H]2c1ccccc1OCCO", "composite z-score": 0.652},
      {"compound": "O=C1OCCC=C[C@H]2OC34C=CCN(Cn5nnc6ccccc65)C(=O)[C@H]3N(CCCCCCO)C(=O)[C@@H]4C12", "note": "(stereo partly specified)", "composite z-score": 0.875},
      {"compound": "Cc1ccc(S[C@]2(C(=O)O)CC(=O)N(Cc3cc(C(F)(F)F)cc(C(F)(F)F)c3)[C@@H]2c2ccc(CO)cc2)cc1", "composite z-score": 0.65}
    ]}
  ]
}
